{"source": "PubChem BioAssay AID777", "about": "(Sanford-Burnham Center for Chemical Genomics, 2007)", "note": "The whole screen tested about 96,000 compounds, of which about 19,000 (20%) were called active.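 How the source made its calls: active means blocking of liver enzyme CYP2C9 beyond about 50% at 5 µM (limit read from the data); inactive means the rest.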 A selection follows.", "data": [{"molecular_target": "Cytochrome P450 2C9 (Homo sapiens) (UniProt P11712)", "sequence (P11712 whole entry, looked up)": "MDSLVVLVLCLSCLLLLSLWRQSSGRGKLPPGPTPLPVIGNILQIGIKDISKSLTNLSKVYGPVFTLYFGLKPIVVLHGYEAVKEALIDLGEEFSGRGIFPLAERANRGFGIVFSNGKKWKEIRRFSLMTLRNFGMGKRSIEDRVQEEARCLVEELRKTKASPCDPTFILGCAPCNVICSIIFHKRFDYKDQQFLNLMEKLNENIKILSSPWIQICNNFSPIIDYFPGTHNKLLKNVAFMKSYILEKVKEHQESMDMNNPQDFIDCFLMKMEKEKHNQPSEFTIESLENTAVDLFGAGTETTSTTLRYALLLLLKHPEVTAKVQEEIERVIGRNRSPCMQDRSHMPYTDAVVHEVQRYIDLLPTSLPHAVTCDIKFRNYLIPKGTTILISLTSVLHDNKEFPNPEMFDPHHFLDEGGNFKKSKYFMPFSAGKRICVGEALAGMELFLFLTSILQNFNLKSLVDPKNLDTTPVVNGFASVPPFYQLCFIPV", "experiment": "blockers of cytochrome P450 2C9 activity – biochemical, luminescence, ADME assay, primary screen (AID 777)", "conditions": "CYP2C9 Supersomes, luciferin-H conversion, at 5 µM, stronger effect = higher value", "values": [{"compound": "CCCC(C(=O)NCc1ccco1)N(C(=O)CNS(=O)(=O)c1ccccc1)C1CCCC1", "note": "(centres undefined)", "inhibition": "40.6% (inactive)"}, {"compound": "COc1ccc2[nH]cc(/C=C(/C#N)S(=O)(=O)c3ccccc3)c2c1", "inhibition": "95.4% (active)"}, {"compound": "Cc1cc(C)c(S(=O)(=O)c2ccccc2)c(OC(=O)c2c(F)cccc2Cl)n1", "inhibition": "32.9% (inactive)"}, {"compound": "O=C(CCn1c(=S)[nH]c2ccccc2c1=O)NCCCN1CCCC1=O", "inhibition": "-4.6% (inactive)"}, {"compound": "COc1ccccc1Nc1ncnc2c1oc1ccccc12", "inhibition": "19.7% (inactive)"}, {"compound": "CC1(C)CC(=O)C(C=NCCC2=CCCCC2)=C(O)C1", "inhibition": "0.7% (inactive)"}, {"compound": "CCc1nnc(NC(=O)CSc2nnc(-c3ccncc3)n2Cc2ccccc2)s1", "inhibition": "26.1% (inactive)"}, {"compound": "COc1cc(Br)cc(/C=N/c2ncn[nH]2)c1O", "inhibition": "1% (inactive)"}, {"compound": "CS(=O)(=O)N(CC(=O)NCc1ccco1)c1ccc2c(c1)OCO2", "inhibition": "2.2% (inactive)"}, {"compound": "CCCOC(=O)Cc1c(O)c2ccccc2[nH]c1=O", "inhibition": "-19.5% (inactive)"}, {"compound": "Clc1ccc(C=NC23CN4CN(CN(C4)C2)C3)cc1", "inhibition": "1.1% (inactive)"}, {"compound": "CC(=O)Cc1nsc(NC(=O)c2csc3c2CCCC3)n1", "inhibition": "30% (inactive)"}, {"compound": "Cc1nn(C)c(Oc2ccc(Cl)cc2)c1C=O", "inhibition": "0% (inactive)"}, {"compound": "COc1cc(C2C(C(=O)OCCC#N)=C(C)NC3=C2S(=O)(=O)c2ccccc23)cc(OC)c1OC", "note": "(centres undefined)", "inhibition": "50.9% (active)"}, {"compound": "Cc1ccc(Nc2nc(CSc3nnnn3-c3ccccc3)cc(=O)[nH]2)cc1", "inhibition": "42.5% (inactive)"}, {"compound": "COC(=O)c1sccc1N/N=C(\\C)c1ccc(F)c(Cl)c1", "inhibition": "9.3% (inactive)"}, {"compound": "Cn1nc(-c2ccc(Cl)cc2)c2cc(C(=O)NCc3ccco3)sc21", "inhibition": "43.4% (inactive)"}, {"compound": "CN1CCN(CC(O)COCc2ccc3c(c2)OCO3)CC1", "note": "(centres undefined)", "inhibition": "-13.3% (inactive)"}, {"compound": "CCCc1ccc(OCC(=O)NNC(=S)NC(=O)c2ccco2)cc1", "inhibition": "65.8% (active)"}, {"compound": "Cn1cccc1Cc1nnc(SCC(=O)NCc2ccc3c(c2)OCO3)n1CCc1ccccc1", "inhibition": "55% (active)"}, {"compound": "O=C(CNC(=O)c1cc2c(s1)CCC2)Nc1ccccc1Br", "inhibition": "30% (inactive)"}, {"compound": "CCOc1ccc(CNC(=O)C2CC(=O)N(C3CCCC3)C2)cc1OC", "note": "(centres undefined)", "inhibition": "7.1% (inactive)"}, {"compound": "C=C(C)Cn1c(C)cc(C)c(S(=O)(=O)c2ccccc2C)c1=O", "inhibition": "36.5% (inactive)"}, {"compound": "N#CCCN(CCC#N)c1nnc(-c2ccccc2)s1", "inhibition": "2.8% (inactive)"}, {"compound": "O=S1(=O)CC(NCc2ccccc2)C(Nc2ccc(Cl)cc2)C1", "note": "(centres undefined)", "inhibition": "27.4% (inactive)"}, {"compound": "Cn1c(C(=O)NCCCN2CCN(c3cccc(Cl)c3)CC2)cc2c(=O)n(C)c3ccccc3c21", "inhibition": "22.8% (inactive)"}, {"compound": "O=C(Nc1ccc(Br)cc1)C1CCC(=O)N1Cc1ccccc1Cl", "note": "(centres undefined)", "inhibition": "89.5% (active)"}, {"compound": "CCOC(=O)c1cnc(SC)nc1Sc1ccc(Cl)cc1Cl", "inhibition": "81.5% (active)"}, {"compound": "CN(C)c1ccc(CNC2C3CC4CC(C3)CC2C4)cc1", "note": "(centres undefined)", "inhibition": "4.8% (inactive)"}, {"compound": "COc1cccc(N2CCN(C(=O)C3CCCN(S(=O)(=O)c4cnc[nH]4)C3)CC2)c1", "note": "(centres undefined)", "inhibition": "36.6% (inactive)"}, {"compound": "CCN1CCN(Cc2nc3c(c(=O)n(C)c(=O)n3C)n2CC(=O)c2ccccc2)CC1", "inhibition": "29.8% (inactive)"}, {"compound": "Cc1csc(NC(=O)CN2CCCCCC2)n1", "inhibition": "0.6% (inactive)"}, {"compound": "Cc1ccc(CNC(=O)CCNS(=O)(=O)c2cccc3nonc23)cc1", "inhibition": "-20.4% (inactive)"}, {"compound": "Cc1cc(C)c(NC(=O)CS(=O)CC(=O)Nc2cccnc2)c(C)c1", "note": "(centres undefined)", "inhibition": "22.7% (inactive)"}, {"compound": "Cc1ccc(Cl)cc1NC(=O)COC(=O)C1CCCCC1", "inhibition": "28.6% (inactive)"}, {"compound": "CCOC(=O)C1=C(O)CSC1=Nc1cccc(Cl)c1", "inhibition": "9% (inactive)"}, {"compound": "CCOc1ccccc1Oc1cn[nH]c1-c1ccc(OC)cc1O", "inhibition": "98.2% (active)"}, {"compound": "COC(=O)c1c(NC(=O)CSc2nncs2)sc2c1CCCCC2", "inhibition": "91.9% (active)"}, {"compound": "CNS(=O)(=O)c1cnccc1N1CCN(c2cccc(C)c2)CC1", "inhibition": "57.7% (active)"}, {"compound": "O=C(CCc1ccccc1)NCc1cccnc1", "inhibition": "15.7% (inactive)"}, {"compound": "Cc1cc(C)cc(OCC(=O)NNC(=O)c2cc3ccccc3oc2=O)c1", "inhibition": "-15.8% (inactive)"}, {"compound": "CCN(CC)S(=O)(=O)c1cccc(C(=O)Nc2ccccc2)c1", "inhibition": "38.7% (inactive)"}, {"compound": "COc1ccccc1C(=O)N1CCNC(=O)C1CC(=O)Nc1ccc(Cl)cc1", "note": "(centres undefined)", "inhibition": "27.9% (inactive)"}, {"compound": "CCOc1cccc(-c2nn3c(-c4ccccn4)nnc3s2)c1", "inhibition": "23.2% (inactive)"}, {"compound": "CC1=CC(C)(C)N(C(=O)CSc2nnc(-c3ccccc3)o2)c2ccc(C)cc21", "inhibition": "11.9% (inactive)"}, {"compound": "CCOc1ccccc1NC(=O)C12CC3CC(C1)CC(c1ccc(C)cc1)(C3)C2", "inhibition": "-16% (inactive)"}, {"compound": "CN1OC(COC(=O)c2ccc(Cl)cc2)CC1c1ccccc1", "note": "(centres undefined)", "inhibition": "37.4% (inactive)"}, {"compound": "CCc1ccc(CNC(=O)CCc2nc(-c3cccs3)no2)cc1", "inhibition": "70.4% (active)"}, {"compound": "Fc1ccccc1OCCSc1nc2ccccc2o1", "inhibition": "21.5% (inactive)"}, {"compound": "O=C(CCCN1C(=O)CCC1=O)Nc1ccc(Cl)c(C(F)(F)F)c1", "inhibition": "-25.8% (inactive)"}, {"compound": "O=C(Nc1cccc2c1CCCC2)C1CCN(C(=O)NC2CCCCC2)CC1", "inhibition": "1.9% (inactive)"}, {"compound": "COc1nc(Oc2ccc(=O)n(C)n2)nc(N(C)C)n1", "inhibition": "-16.1% (inactive)"}, {"compound": "Cc1[nH]n(-c2cccc(Cl)c2)c(=O)c1-c1ccc(Cl)cc1", "inhibition": "-1% (inactive)"}, {"compound": "CCCCCCSc1nsc(N)n1", "inhibition": "1.5% (inactive)"}, {"compound": "CCOC(=O)C1=C(CSc2nccn2C)NC(=O)NC1c1ccc(OC)cc1", "note": "(centres undefined)", "inhibition": "17.2% (inactive)"}, {"compound": "CCOC(=O)C1CCN(C(=O)C2CCN(S(=O)(=O)CC)CC2)CC1", "inhibition": "-14.3% (inactive)"}, {"compound": "OCCNCCCCOc1ccccc1F", "inhibition": "-0.4% (inactive)"}, {"compound": "Cc1cc(NC(=O)CCC(=O)N(c2ccccc2)C(C(=O)NC2CCCC2)c2ccncc2)no1", "note": "(centres undefined)", "inhibition": "55.9% (active)"}, {"compound": "CN(c1ccc(C(=O)NCc2ccccn2)cc1)S(C)(=O)=O", "inhibition": "-10.8% (inactive)"}, {"compound": "COc1cc(/C=N\\NC(=O)CNC(=O)c2cccc([N+](=O)[O-])c2)ccc1O", "inhibition": "-11.8% (inactive)"}, {"compound": "COc1ccc2nc(N3CCCC(O)C3)c(C#N)cc2c1", "note": "(centres undefined)", "inhibition": "63.9% (active)"}, {"compound": "CCOc1cc(/C=C2/N=C(c3ccc(C(C)(C)C)cc3)OC2=O)cc(Cl)c1OS(C)(=O)=O", "inhibition": "30.3% (inactive)"}, {"compound": "CC(C)(C)c1csc(NC2=NS(=O)(=O)c3ccccc32)n1", "inhibition": "17.4% (inactive)"}, {"compound": "O=C(CN1CCOCC1)Nc1c(-c2ccccc2)c2cc(Br)ccc2[nH]c1=O", "inhibition": "-15.8% (inactive)"}]}]}
